High-throughput results: PubChem, several laboratories
KLF5 inhibitor – KLF5 expression inhibitors, primary screen, DLD-1 cells, luminescence. inhibition, % at 5 µM. actives 0.23% (n = 290,000). DLD-1 KLF5 promoter-luciferase reporter;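 active = inhibition above a per-plate limit of that plate's mean compound inhibition plus 3 SD, cut at about 60% in these data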;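 also: higher means less KLF5 promoter-driven luciferase light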
Ba/F3 V617F tox – reduced viability of JAK2V617F-dependent Ba/F3 cells, primary screen, JAK2V617F inhibitor project, cell-based, Ba/F3 EpoR-JAK2V617F, luminescence; inhibition, % at 5.6 µM; AID 1446, 2008; ATP luminescence; actives 1.1% (n = 220,000);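 active = inhibition above the campaign mean plus 3 SD over all tested compounds, cut at about 24% in these data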;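 also: cytokine-independent growth of Ba/F3 cells driven by EpoR plus mutant JAK2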
APP 5UTR inh – inhibitors of APP translation via 5'UTR reporter, primary screen, APP 5'UTR luciferase, SH-SY5Y cells; SH-SY5Y APP 5'UTR-luciferase reporter, luminescence; inhibition, % at 2 µM; actives 0.82% (n = 190,000);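 active = inhibition above a set limit, derived from the sample mean plus 3 SD, cut at about 45% in these data; inconclusive = one replicate passes the limit while the other fails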
IEC-6 tox – cytotoxicity in IEC-6 intestinal epithelial cells, primary screen, cytotoxicity control for KLF5 inhibitor project, cell-based, luminescence. IEC-6 cytotoxicity, luminescence viability. inhibition, % at 5 µM. actives 0.78% (n = 290,000); in the data active = inhibition above about 22%
aSyn UTR inh – MLPCN primary screen, SNCA 5' untranslated region; alpha-synuclein 5'UTR reporter, inhibitor activity; inhibition, % (tested at 7.5 µM); actives 0.82% (n = 300,000); AID 1813, 2009; in the data active = inhibition above about 60%; inconclusive = no clear call, values can overlap the other calls;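 also: H4 neuroglioblastoma cells stably carrying SNCA 5'UTR luciferase fusion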
BaF3 tox – parental Ba/F3 cell viability inhibition, counter-screen for JAK2V617F inhibitor project, murine pro-B, CellTiter-Glo luminescence; actives 1.1% (n = 220,000); AID 1486, 2009; CellTiter-Glo ATP luminescence; inhibition, % at 5.6 µM;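 active = inhibition above a per-campaign cutoff, the mean inhibition of all tested compounds plus 3 SD, cut at about 27% in these data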
Numbers stand for hits; n = inactive; u = inconclusive; x = no result given. Shown are actives, neighbours in structure and some others; about 2.2% of the full set was active somewhere.

SMILES	KLF5 inhibitor	Ba/F3 V617F tox	APP 5UTR inh	IEC-6 tox	aSyn UTR inh	BaF3 tox
Cc1cc(=O)n(-c2ccc(C(=O)O)cc2)[nH]1	n	n	n	n	n	n
Cc1ccc(/C(C#N)=C\c2ccc(N3CCOCC3)o2)cc1	n	n	n	n	n	36
COc1ccc(Nc2oc(COc3ccc(Cl)cc3)nc2C#N)cc1	n	n	n	n	90.6	n
COc1cc(/C=C/C(=O)OCC(=O)N2CCCc3ccccc32)ccc1OC(F)F	x	x	x	x	n	x
CCC(C)Nc1nc(-c2ccccn2)nc2ccccc12 (stereo unspecified)	n	x	x	n	69	x
C/C(=N\NC(=O)C(c1ccccc1)c1ccccc1)c1ccc(O)cc1	n	x	x	n	n	x
Cc1ccc2nc(N(CCCN(C)C)C(=O)c3ccco3)sc2c1	n	n	n	n	n	n
O=C(/C=C\c1cccs1)N1CCN(Cc2ccc3c(c2)OCO3)CC1	n	n	n	n	n	n
CN(CC(=O)Nc1ccccc1C(F)(F)F)C(=O)Cc1ccc(S(=O)(=O)N2CCOCC2)s1	x	x	x	x	n	x
CCc1cc(=O)oc2cc(C)cc(OCC(=O)NCc3ccncc3)c12	n	x	x	n	n	x
CC[n+]1c(/C=C2\C=C(C)CC(C)(C)C2)sc2ccccc21	n	56	n	n	n	60
O=C(NCc1cccs1)c1nc2c(nnn2Cc2ccccc2Cl)c(=O)[nH]1	n	n	n	n	77	n
CCN(CC)CCN(C(=O)c1ccc2c(c1)OCCO2)c1nc2cc3c(cc2s1)OCO3	n	x	x	n	n	x
Cc1cccc(NC(=S)/N=C(\N)Nc2nc(C)c3ccc(C)cc3n2)c1	n	34.5	n	n	n	39.0
CCCCCc1ccc(-c2ccc(/C=C/C(=O)O)cc2)nc1	n	n	n	n	79.2	n
O=C(Nc1ccc(Cl)cc1)/C(=C/c1ccc([N+](=O)[O-])cc1)c1nc2ccccc2s1	n	n	96	n	x	n
Cc1cc(C2=NNC(=NC3CC3)SC2)c(C)n1Cc1ccco1	n	n	46.7	n	x	n
O=C(Oc1ccc2ccc(O)cc2c1)c1ccccc1Cl	n	x	x	n	n	x
Cc1ccc(-n2nnnc2-c2cccc(C)c2)cc1	n	n	n	n	n	n
O=C(Nc1ccc(Nc2ccccc2)cc1)C(Cl)(Cl)Cl	n	n	n	n	n	50
O=C(CC(C(=O)N1CCc2ccccc21)n1ccnc1)NCC1CCCO1 (stereo unspecified)	n	n	n	n	n	94.8
CCCCCN(C(=O)CCC(=O)OCc1ccc(C(C)(C)C)cc1)c1c(N)n(CCCC)c(=O)[nH]c1=O	n	x	x	n	n	x
Cc1ccc(N2CC(C(=O)Nc3ccc(S(=O)(=O)Nc4nccc(C)n4)cc3)CC2=O)cc1 (stereo unspecified)	n	n	n	n	n	n
CN(C)c1ccc2nc3ccc(=[N+](C)C)cc-3sc2c1	n	97	62	n	n	101
CCCNC(=S)N1CCC(C(=O)c2ccc(OC)cc2)CC1	n	n	60.1	n	n	n
SMILES	KLF5 inhibitor	Ba/F3 V617F tox	APP 5UTR inh	IEC-6 tox	aSyn UTR inh	BaF3 tox
CCOC(=O)C(CN1CCCC1)c1ccccc1 (stereo unspecified)	x	x	x	x	n	x
COCCN(C(=O)c1ccc(-c2ccc(Cl)cc2)o1)c1c(N)n(Cc2ccccc2)c(=O)[nH]c1=O	x	x	x	x	n	x
O=P(O)(O)c1cc(-c2ccccc2)oc1-c1ccccc1	n	n	x	n	n	28
COc1ccc(CC(=O)Nc2ccc(OC)nc2)cc1	n	n	n	n	n	n
CCOC(=O)c1cc(-c2ccccc2)sc1NC(=O)COC(=O)c1cccc(S(N)(=O)=O)c1	n	n	n	n	72	n
C/C(=N\N=C1\NC(=O)C(Cc2ccccc2)S1)c1ccccc1 (stereo unspecified)	n	n	n	n	n	n
CCC(=O)N1CCc2cc(Br)cc(S(=O)(=O)NCc3ccccc3OC)c21	n	x	x	n	n	x
CC1CCC(NC(=O)COC(=O)c2n[nH]c(=O)c3ccccc23)CC1 (stereo unspecified)	x	x	x	x	n	x
COc1cccc(Nc2nc(N)nc(CCl)n2)c1	n	n	x	n	n	n
CCCNC(=S)N1CCC(C(=O)c2ccc(Cl)cc2)CC1	n	x	x	n	n	x
C#CC(=O)N(c1ccc(OC)cc1OC)C(C(=O)NC1CCCC1)c1cccs1 (stereo unspecified)	n	101	n	102	92	27
O=[N+]([O-])c1ccc2[nH]c3nc4ccccc4nc3c2c1	n	36.3	x	n	n	42.8
O=C(NCCN1C(=O)S/C(=C\c2ccc(OC(F)F)cc2)C1=O)c1cnccn1	n	n	76	n	n	n
CC(C)c1ccc(CN2CCN(C(=O)CCl)CC2)cc1	n	46	n	n	x	n
Cc1cc(C(=O)N/N=C/c2ccc(C)o2)c2ccccc2n1	n	n	73	n	65	n
COc1cccc(OC)c1OCCCOc1ccc(C)cc1Br	n	n	n	n	n	n
CCOC(=O)C(C)Sc1ccc2nnc(CCNS(=O)(=O)c3ccccc3)n2n1 (stereo unspecified)	n	n	n	n	n	n
COc1ccc(CN(C)Cc2nc(Cc3cccc(F)c3)no2)c2cccnc12	n	46	n	n	n	62
CCC(=O)N1CCc2cc(S(=O)(=O)Nc3ccccc3C)ccc21	n	x	x	n	n	x
NC(=O)c1cnn2c(-c3ccc(Cl)cc3Cl)ccnc12	n	x	x	n	n	x
O=c1[nH]c(=O)n(-c2ccccc2)c2c1C(C(F)(F)F)(C(F)(F)F)N=C(C1CCCCC1)N2	n	n	n	n	n	40
Cc1ccc(C(=O)NCC#N)cc1	n	n	n	n	n	n
Cc1ccc(C(=O)Nc2cccc(C(F)(F)F)c2)cc1Nc1ncnc2nc[nH]c12	x	x	x	x	77.9	x
O=C(Nc1ccc(N2CCN(C(=O)c3cccs3)CC2)cc1)c1cccc(F)c1	n	x	x	n	n	x
CCOc1ccc(NC(=O)C2CSC(c3ccncc3)=N2)cc1 (stereo unspecified)	n	n	46.4	n	n	n
CC(NC(=O)COC(=O)c1ccc2c(c1)S(=O)(=O)N=C1CCCCCN12)C12CC3CC(CC(C3)C1)C2 (stereo unspecified)	n	n	n	n	67.8	n
O=C(Nc1nc(-c2ccccn2)cs1)c1ccc([N+](=O)[O-])o1	n	84	x	n	n	89
N#Cc1cc(N)c(Nc2ccccc2)cc1C#N	n	n	n	n	n	36.9
COc1ccc(/C=C/C(=O)c2cc(Br)ccc2OC(=O)c2ccco2)cc1OC	n	n	87	n	n	n
COC(=O)C(=Cc1ccccc1[N+](=O)[O-])C(=O)OC	n	n	x	n	n	n
